# Measured values as given in PubChem BioAssay (NCATS).
# Inconclusive results are not listed. Activity calls are given as the source filed them. Unless noted, the call rests on the fitted dose curve; in most records, active means well fitted inhibition curve with a large enough effect; inconclusive means small, poorly fitted or top-dose-only effect; inactive means flat fitted curve, though single readings scatter.
# How the values were obtained:
# [1] = qHTS drug screen for cell cycle checkpoint inhibitors in PARPi-resistant BRCA-mutant ovarian cancer cell lines. (AID 1963452; calls by dose curve); conditions: PEO1/OlaR viability, CellTiter-Glo luminescence, 96 h; for Z-AUC: stronger effect = lower value
# In short: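 PEO1, PEO4 and PEO1/OlaR ovarian cancer cells, 600 per well, exposed 96 h at 37C to a dilution series. Viability read by CellTiter-Glo luminescence, normalized to DMSO and empty wells; activity summarized as Z-AUC.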
# [2] = qHTS profiling for inhibitors of Plasmodium falciparum proliferation (AID 504749); further: nearly all actives have a fitted effect of over 60% in size; conditions: P. falciparum in erythrocytes, SYBR Green DNA, 72 h
# In short: (§1)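 In a 72 h erythrocytic culture (37 C, humidified, 5% CO2) at 2.5% hematocrit and 0.3% starting parasitemia, compounds were tested; SYBR Green I in detergent lysis buffer stained parasite DNA overnight.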
# 3D7 = assay: as above; conditions: P. falciparum in erythrocytes, SYBR Green DNA, 72 h; series mostly up to 28.7 µM
# In short: as §1
# 7G8 = assay: as above; conditions: P. falciparum in erythrocytes, SYBR Green DNA, 72 h; series mostly up to 28.7 µM
# In short: as §1
# AA1029 = assay: as above; conditions: P. falciparum in erythrocytes, SYBR Green DNA, 72 h; series mostly up to 28.7 µM
# In short: as §1
# AS120 = assay: as above; conditions: P. falciparum in erythrocytes, SYBR Green DNA, 72 h; series mostly up to 28.7 µM
# In short: as §1
# ATS189 = assay: as above; conditions: P. falciparum in erythrocytes, SYBR Green DNA, 72 h; series mostly up to 28.7 µM
# In short: as §1
# ATS95 = assay: as above; conditions: P. falciparum in erythrocytes, SYBR Green DNA, 72 h
# In short: as §1
# C2A = assay: as above; conditions: P. falciparum in erythrocytes, SYBR Green DNA, 72 h; series mostly up to 28.7 µM
# In short: as §1
# CP185 = assay: as above; conditions: P. falciparum in erythrocytes, SYBR Green DNA, 72 h; series mostly up to 28.7 µM
# In short: as §1
# CP191 = assay: as above; conditions: P. falciparum in erythrocytes, SYBR Green DNA, 72 h; series mostly up to 28.7 µM
# In short: as §1
# CP192 = assay: as above; conditions: P. falciparum in erythrocytes, SYBR Green DNA, 72 h; series mostly up to 28.7 µM
# In short: as §1
# CP194 = assay: as above; conditions: P. falciparum in erythrocytes, SYBR Green DNA, 72 h; series mostly up to 28.7 µM
# In short: as §1
# CP201 = assay: as above; conditions: P. falciparum in erythrocytes, SYBR Green DNA, 72 h; series mostly up to 28.7 µM
# In short: as §1
# CP203 = assay: as above; conditions: P. falciparum in erythrocytes, SYBR Green DNA, 72 h; series mostly up to 28.7 µM
# In short: as §1
# CP211 = assay: as above; conditions: P. falciparum in erythrocytes, SYBR Green DNA, 72 h; series mostly up to 28.7 µM
# In short: as §1
# CP215 = assay: as above; conditions: P. falciparum in erythrocytes, SYBR Green DNA, 72 h
# In short: as §1
# CP217 = assay: as above; conditions: P. falciparum in erythrocytes, SYBR Green DNA, 72 h; series mostly up to 28.7 µM
# In short: as §1
# CP237 = assay: as above; conditions: P. falciparum in erythrocytes, SYBR Green DNA, 72 h
# In short: as §1
# [3] = measured here: PEO1 parental Z-AUC
# Potency means the concentration at half of the fitted maximal effect.
structure (smiles),measurement,setting,value
Cc1cccc(CC(=O)N2CCc3c2ccc(-c2cn(C)c4ncnc(N)c24)c3F)n1,Z-AUC,[1],-0.652 (inactive)
same,Z-AUC,[1]; [3],-1.04
same,Z-AUC,[1]; measured here: PEO4 Z-AUC,-0.572
C=CCNC1=C2C[C@@H](C)C[C@H](OC)[C@H](O)[C@@H](C)/C=C(\C)[C@H](OC(N)=O)[C@@H](OC)/C=C\C=C(/C)C(=O)NC(=CC1=O)C2=O,Z-AUC,[1],-0.418 (inactive)
same,Z-AUC,[1]; [3],-0.98
same,Z-AUC,[1]; measured here: PEO4 Z-AUC,-0.867
same,Potency,[2]; parasite line A,1410 nM (active)
same,Potency,[2]; parasite line B,2240 nM (active)
same,Potency,3D7,2240 nM (active)
same,Potency,7G8,447 nM (active)
same,Potency,AA1029,1410 nM (active)
same,Potency,AS120,1410 nM (active)
same,Potency,ATS189,2240 nM (active)
same,Potency,ATS95,2000 nM (active)
same,Potency,C2A,2000 nM (active)
same,Potency,CP185,2510 nM (active)
same,Potency,CP191,2000 nM (active)
same,Potency,CP192,4260 nM (active)
same,Potency,CP194,4260 nM (active)
same,Potency,CP201,6750 nM (active)
same,Potency,CP203,3790 nM (active)
same,Potency,CP211,3790 nM (active)
same,Potency,CP215,4780 nM (active)
same,Potency,CP217,2000 nM (active)
same,Potency,CP237,1260 nM (active)
CC[C@@H](C)Nc1cc(C(=O)NC2CC3CC[C@@H](C2)N3c2ccc(C(=O)C3CC3)cn2)c(C)cc1C(N)=O (stereo partly specified),Potency,[1],219 nM (active)
same,Z-AUC,[1]; [3],-1.88
same,Z-AUC,[1]; measured here: PEO4 Z-AUC,-1.25
CCc1cc(C(N)=O)ccc1-n1nc(C(C)C)c2c(-n3cnc(-c4cnn(C)c4)c3)ccnc21,Z-AUC,[1],-0.734 (inactive)
same,Z-AUC,[1]; [3],-1.82
same,Z-AUC,[1]; measured here: PEO4 Z-AUC,-1.2
Cc1cc(F)c(C(=O)Nc2cccc(-c3nncn3C(C)C)n2)cc1-n1cnc(C2CC2)c1,Z-AUC,[1],-0.535 (inactive)
same,Z-AUC,[1]; [3],-0.555
same,Z-AUC,[1]; measured here: PEO4 Z-AUC,-0.37
CCCc1cc(C)[nH]c(=O)c1CNC(=O)c1cc(-c2ccnc(N3CCN(C)CC3)c2)cc2c1cnn2C(C)C,Z-AUC,[1],-1.33 (inactive)
same,Z-AUC,[1]; [3],-1.11
same,Z-AUC,[1]; measured here: PEO4 Z-AUC,-1.01
CC(C)C[C@H](CO)Nc1nc(S[C@@H](C)c2ccccc2)nc2nc(N)sc12,Z-AUC,[1],-0.387 (inactive)
same,Z-AUC,[1]; [3],-0.481
same,Z-AUC,[1]; measured here: PEO4 Z-AUC,-0.0726
COC1CCN(C(=O)c2cc(Cc3n[nH]c(=O)c4ccccc34)ccc2F)CC1,Z-AUC,[1],0.585 (inactive)
same,Z-AUC,[1]; [3],-0.393
same,Z-AUC,[1]; measured here: PEO4 Z-AUC,0.328
Cc1cc(C(=O)Nc2cc(Oc3ccc4nc(NC(=O)C5CC5)cn4n3)ccc2C)n(C)n1,Z-AUC,[1],-0.702 (inactive)
same,Z-AUC,[1]; [3],-1.33
same,Z-AUC,[1]; measured here: PEO4 Z-AUC,-1.31
